Pf growth 48h: inhibits P. falciparum growth in the first generation, 48 h. P. falciparum luciferase growth in erythrocytes, 48 h. Potency, µM (highest dose often 28.7 µM), for the others: at the top dose activity change, negative = inhibition, most hits filed as inhibitors. 310,000 compounds, 5.9% hits. AID 504832; also: potency is read from the fitted curve at half-maximal effect; % is scaled to controls: 0 for no effect and ±100 for the full control effect
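A one-generation exposure of luciferase-tagged malaria parasites in RPMI 1640/Albumax erythrocyte culture, 37 C and 5% CO2. Inhibition is inferred from decreased luminescence after adding detection reagent.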
HCV inhibitor: inhibitors of hepatitis C virus infection | Huh7.5.1 HCVcc-Cre infection, luciferase reporter, 44 h | Potency, µM (doses to about 41.8 µM), for the others: top-dose activity change, negative = inhibition, usual class: inhibitors | 340,000 compounds, 3.4% hits | AID 651820; also: potency is read from the fitted curve at half-maximal effect; % is scaled to controls: 0 for no effect and ±100 for the full control effect
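Whole-lifecycle infectious HCVcc-Cre system; cells 1,000/well, compound then virus (~0.5 moi) added 4 h after plating, 44 h culture. Luciferase read 15 sec following 15 min substrate incubation, room temp.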
Pf growth 96h: P. falciparum growth inhibition at 96 hours; Potency, µM (highest dose often 28.7 µM), for inactives: at the highest dose activity change, negative = inhibition, actives largely listed as inhibitors; 320,000 compounds, 6.9% hits; P. falciparum luciferase reporter growth, 96 h; also: potency is read from the fitted curve at half-maximal effect; % is scaled to controls: 0 for no effect and ±100 for the full control effect
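Luminescence readout: decreased luciferase signal marks inhibited growth of reporter-expressing P. falciparum in infected red cells (2% hematocrit, 0.05% parasitemia final), exposed to compound two generations (96 h, 37 C, 5% CO2).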
HCMV antiviral: blocks human cytomegalovirus replication. HFF cells, HCMV-luciferase reporter, 72 h; active compounds read low. activity change, negative = inhibition, % at 57.5 µM. 410,000 compounds, 4.5% hits; in the data active = activity change below about -60%; inconclusive = no clear call, values can overlap the other calls; inactive = above about -39%; also: % is scaled to controls: 0 for no effect and ±100 for the full control effect
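Inhibition of viral replication was scored as loss of reporter luminescence in HFFs infected with HCMV-luciferase (MOI 1 PFU/cell) for 72 h; compounds tested at 2 doses, normalized to buffer and Salinomycin controls.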
SARS PLpro yeast: blocks SARS-CoV papain-like protease in a yeast assay | S. cerevisiae expressing SARS-CoV PLpro, growth rescue | Potency, µM (highest dose often 32.9 µM), without a hit: top-dose activity, positive = growth rescue, most hits filed as activators | 330,000 compounds, 0.19% hits; calls by dose curve; also: potency is read from the fitted curve at half-maximal effect; 0% is about no effect; nearly all actives have a fitted effect of over 55% in size
Sm TGR inh: S. mansoni TGR enzyme inhibition | purified TGR, DTNB reduction, TNB absorbance 405 nm | Potency, µM (doses to about 114 µM), for inactives: at the highest dose activity change, negative = inhibition, hits mostly inhibitors | 360,000 compounds, 3% hits | AID 485364; also: potency is read from the fitted curve at half-maximal effect; % is scaled to controls: 0 for no effect and ±100 for the full control effect; nearly all actives have a fitted effect of over 60% in size
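Kinetic colorimetric format: TGR-catalysed, NADPH-driven DTNB reduction monitored via TNB absorbance. Enzyme dispensed at 20 nM; compound exposure 15 min at room temperature before reaction start.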
* marks the source's active call; other numbers are inactive results; ? = inconclusive; . = no result given; ! = a repeat was not active; [ ] = another dose, or the depositor's remark. An excerpt weighted towards active compounds, which were near 15% of everything screened. Unless noted, calls follow the shape of the dose curve; as a rule, active = well fitted curve in the direction sought with a large enough effect; inconclusive = small, poorly fitted or top-dose-only effect, or another doubt; inactive = no such curve, though single readings can be large; an effect the other way counts as inactive or inconclusive.

SMILES	Pf growth 48h	HCV inhibitor	Pf growth 96h	HCMV antiviral	SARS PLpro yeast	Sm TGR inh
COc1ccc2c(c1)C(C)=CC(C)(C)N2C(=O)CSc1nnc(-c2ccc(C)cc2)o1	9.28µM*	?	-1.8%	-22.1	-14.9%	16.5%
CCN(CC)c1ccc(NC(=O)c2ccccc2)cc1S(=O)(=O)Nc1ccccc1OC	1.47µM*	?	?	-24.7	-19.2%	1.0%
Cc1ccccc1OCC(=O)N/N=C/c1sc(=O)n(Cc2cccc(C(=O)O)c2)c1Cl	?	?	?	-26.3	0.6%	?
COc1cccc(NC(=O)c2ccc3c(c2)OCCO3)c1	166.7%	-14.4%	?	31.9	-33.2%	9.4%
CC(C)(C)c1cc(NC(=O)Nc2ccc(Cl)cc2Cl)no1	?	?	-21.4%	28.1	-2.6%	4.1%
CC1CCN(S(=O)(=O)c2ccc3nc(Nc4cccc(C(F)(F)F)c4)ccc3c2)CC1	.	.	.	-99.9*	.	8.2%
Cc1ccc(C(=O)OCC(=O)Nc2cc(F)ccc2F)cc1NC(=O)c1ccco1	.	-10.5%	?	63.4	6.9%	-3.9%
O=C1C(Cl)=C(Nc2ccccc2)C(=O)c2ccccc21	22.8%	?	8.0%	-0.2	-18.0%	1µM*
O=[N+]([O-])c1cccc(Cl)c1NCCNc1ncc(C(F)(F)F)cc1Cl	48.4%	-24.8%	66.6%	10.0	1.1%	3.0%
Cn1cc(Br)c(C(=O)NNC(=O)c2ccc(Br)cc2)n1	103.3%	-0.7%	?	48.4	-13.2%	-2.0%
Cc1cccn2c(=O)c3cc(S(=O)(=O)c4ccccc4)c(=N)n(CC4CCCO4)c3nc12 (stereo not given)	-5.5%	?	3.0%	.	0.7%	-0.9%
CC(=O)Nc1cc(NC(C)=O)ncn1	?	3.2%	-27.5%	4.9	1.4%	9.2%
O=C(N/N=C\C=C\c1ccc([N+](=O)[O-])o1)c1cccs1	?	?	?	-64.8*	-6.5%	10µM*
COc1cc(OC)c(NC(=O)c2nn(-c3ccc(C)cc3)c(=O)c3c2c2ccccc2n3C)cc1Cl	.	.	.	-0.3	.	3.3%
Cc1ccc2nc(-c3ccccn3)c(Nc3ccccc3C)n2c1	?	5.01µM*	5.7%	-100.4*	-25.0%	0.5%
COc1ccc(C2CC(C(F)(F)F)n3nc(C(=O)NCc4c(C)nn(C)c4C)c(Cl)c3N2)cc1 (stereo not given)	?	?	-2.3%	-86.0*	-4.4%	-1.2%
CCN(C(=O)c1cc2c(C)nc3ccccc3c2o1)c1cc(Cl)ccc1OC	?	10µM*	0.0%	?	-8.3%	-5.4%
Fc1ccc(-c2noc3ncnc(NC4CCCCC4)c23)cc1	.	.	.	-26.3	.	-1.4%
Oc1ccccc1-[n+]1c(-c2ccccc2)cc(-c2ccccc2)cc1-c1ccccc1	1.47µM*	.	1.47µM*	-83.9*	3.3%	0.0%
CCCCn1c(N)c(N(C)C(=O)c2cc3c(s2)CCCCC3)c(=O)[nH]c1=O	?	16.1%	-26.8%	-10.9	1.1%	-9.7%
CCOc1ccc(C2C(C(=O)Nc3ccc(OC)cc3)=C(C)Nc3nc(SCc4ccc(Cl)cc4)nn32)cc1 (stereo not given)	.	.	.	9.1	.	6.5%
Cc1ccc(NC(=O)c2cc(Cl)nc3ccccc23)cc1	3.9%	3.3%	134.5%	-16.0	-3.5%	7.8%
O=C(NCc1ccco1)Oc1ccccc1	13.7%	9.5%	3.6%	52.0	.	-3.2%
O=C(C1CCN(S(=O)(=O)c2cccc3cccnc23)CC1)N1CCN(c2ccccn2)CC1	?	12.0%	?	-12.0	-2.6%	0.4%
O=C(c1cc2c(Cl)nc3ccccc3c2s1)N1CCCCC1	.	.	.	3.8	.	0.1%
SMILES	Pf growth 48h	HCV inhibitor	Pf growth 96h	HCMV antiviral	SARS PLpro yeast	Sm TGR inh
CC1(OC(=O)C2CCCC2)C(=O)C=C2C=C(c3ccsc3)N(CC3CC3)C=C2C1=O (stereo not given)	?	7.7%	?	-8.5	-2.3%	-33.1%
COc1ccc(N2CCN(C3CCCN(S(=O)(=O)c4ccccc4)C3)CC2)cc1 (stereo not given)	-9.2%	-13.3%	18.1%	-31.4	3.9%	-3.3%
Cc1cc2cc(CNC(=O)c3ccco3)ccc2n1C	?	-5.3%	?	?	0.5%	?
COc1ccccc1N1CCN(C(=O)CCCN2C(=O)c3cccc4cccc(c34)C2=O)CC1	?	8.91µM*	-14.8%	7.5	-2.5%	-0.9%
N#CC12CCCCC1CC1CCCCC1(C#N)N2CCO (stereo not given)	6.5%	9.3%	63.4%[5.75 µM]	-1.5	0.2%	5.0%
CCN(CC)CCn1c(=O)n(-c2ccc(Cl)cc2)c(=O)c2c3c(sc21)CN(C)CC3	4.65µM*	3.98µM*	-14.8%	-15.2	-6.0%	?
CC1CCCCC1NC(=O)c1ccc(-n2cncn2)cc1 (stereo not given)	.	5.8%	.	4.8	4.7%	.
NC(=O)CSc1nc(-c2ccccc2)nc2c1CCCC2	8.9%	-16.2%	7.38µM*	-2.4	-0.7%	-0.4%
C=CCOC(=O)C1=C(C)NC(C)=C(C(=O)OCC=C)C1c1cn(-c2ccccc2)nc1-c1ccco1	?	10.7%	3.7µM*	-34.0	-20.4%	-0.5%
N#CCc1cc2ccc3cccc4ccc(c1)c2c34	20.7%	?	38.7%	12.8	-3.5%	-3.2%
Oc1ccc(/C=N/Nc2nccnc2Cl)c(O)c1	.	?	?	-97.4*	3.16µM*	-9.0%
CC1(OC(=O)C2CCCC2)C(=O)C=C2C=C(c3ccsc3)N(C3CCCCC3)C=C2C1=O (stereo not given)	11.7µM*	8.7%	?	12.6	2.4%	-3.3%
CC1=C(C(=O)OCc2ccccc2)C(c2ccccc2Cl)NC(=O)N1CCCCCC(=O)O (stereo not given)	13.7%	-21.8%	-65.0%	-10.8	0.5%	1.6%
CC(C)Cn1c(=O)c(C(=O)Nc2ccncc2)c(O)c2ccccc21	.	10µM*	.	-15.7	.	.
Cn1c(=O)n(C)c2cc(N3CCOCC3)c(NC(=O)c3ccc(F)cc3)cc21	?	5.3%	9.28µM*	-19.1	-1.3%	-10.4%
O=C(CN1CCOCC1)Nc1cc(C(F)(F)F)ccc1Cl	?	-27.0%	11.7µM*	-66.1*	-2.8%	-3.1%
Cc1ccc(Oc2nc(-c3ccccc3)ncc2S(=O)(=O)c2ccc(C)cc2)cc1	-27.9%	5.62µM*	-1.9%	69.0	1.1%	-1.3%
O=C(NCc1ccccc1Cl)O[C@H]1CC[C@@]23CCCN2C(=O)CCC[C@H]3[C@H]1Cc1ccccc1	.	.	.	-2.4	.	.
O=C(/C=C/c1ccc(Cl)cc1)Nc1cc(S(=O)(=O)N2CCOCC2)ccc1N1CCOCC1	.	?	.	-30.9	7.1%	.
O=C(C1CCC1)N1CCN(c2ccc(Cl)cc2)CC1	3.8%	-18.9%	7.38µM*	55.3	-8.0%	-1.3%
Oc1ccc(COCc2ccccc2)c2cccnc12	3.29µM*	5.01µM*	4.15µM*!	-98.7*	-2.8%	35.5µM*
